This passage reports activity change, negative = inhibition results from PubChem BioAssay AID1259415 (National Center for Advancing Translational Sciences (NCATS), 2018).

About 18,000 (4.4%) of roughly 410,000 compounds were called active. Another 7% or so got no clear call; they are omitted. Only a selection was taken, and actives are over-represented in it overall. Values without a mark were called inactive. Cut-off read from the data, not from the text of the source: active = activity change below about -60%; inconclusive = no clear call, values can overlap the other calls; inactive = above about -39%.
% is set by controls: 0 for no effect and ±100 for the full control effect.

The assay in a line: qHTS Assay for inhibitors of the human cytomegalovirus (HCMV). The note with it: HFF cells, HCMV-luciferase reporter, 72 h; at 57.5 µM; active compounds read low. In outline:
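Inhibition of viral replication was scored as loss of reporter luminescence in HFFs infected with HCMV-luciferase (MOI 1 PFU/cell) for 72 h; compounds tested at 2 doses, normalized to buffer and Salinomycin controls.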
Regarding `CCCCC(=O)OC1=CN(Cc2ccccc2)S(=O)(=O)c2ccccc21`, the activity change, negative = inhibition was -6.62%.

Turning to `Cc1ccc(OCCSc2nc(C)c(Cc3ccccc3)c(=O)[nH]2)cc1`, the activity change, negative = inhibition is -3.53%.

For `COc1ccc2c(c1OC)C(=O)OC2Nc1nc(-c2ccccc2)cs1` (stereo unspecified), the activity change, negative = inhibition was -104% (active).

As to `Cc1cccc(Cn2c(CN3CCC(C(=O)NCc4ccccc4Cl)CC3)cc3ccccc32)c1`, the activity change, negative = inhibition is -4.28%.

Regarding `COc1ccccc1CC1(C)C(=O)Nc2ccc(OC(F)(F)F)cc21` (stereo unspecified), the activity change, negative = inhibition is -18.7%.

For `CCOC(=O)c1c(-c2cccc(N)c2)cn2ccccc12`, the activity change, negative = inhibition is 17.2%.

Turning to `Cc1cc2c(cc3c(SCc4cccc(Cl)c4)nnc(C)n32)o1`, the activity change, negative = inhibition was 4.43%.

Take `CC(=O)c1ccc(NC(=O)c2nc(-c3ccc(C)cc3)n3c2CCCCC3)cc1`: the activity change, negative = inhibition is -8.98%.

On to `Cc1ccccc1CN1CCC(CNC(=O)c2cc3ccc4cccnc4c3[nH]2)CC1`, for which the activity change, negative = inhibition is -34.7%.

`Cc1ccc(S(=O)(=O)N(C)C)cc1NC(=O)CN1c2cccc3cccc(c23)S1(=O)=O`: the activity change, negative = inhibition was -17.7%.

On to `CC1=Nc2cc(C(=O)N3CCC(C)CC3)ccc2Sc2ccc(Cl)cc21`, for which the activity change, negative = inhibition is -34.1%.

Regarding `CC1(C)CC(=O)C=C(c2ccc3ncccc3c2)C1`, the activity change, negative = inhibition is -83.3% (active).

Take `CCCC(NCC(=O)Nc1ccccc1C(=O)NC1CC1)c1ccccc1` (stereo unspecified): the activity change, negative = inhibition was -16.1%.

Consider `COc1ccc(-c2n[nH]c3c2CN(C(=O)c2ccc(F)cc2)CC3)cc1`, for which the activity change, negative = inhibition was 0%.

Turning to `O=C(CCl)Nc1ccc(Sc2ccc(NC(=O)CCl)cc2)cc1`, the activity change, negative = inhibition was -97.1% (active).

Take `Cc1c(NC(=O)Cc2ccccc2)cccc1-c1nc2cccnc2s1`: the activity change, negative = inhibition is -66.4% (active).

For `Cc1ccc(C(=O)NC23CC4CC(CC(C4)C2)C3)c(Cl)c1`, the activity change, negative = inhibition was 20.9%.

Regarding `CC(=O)N1c2ccc(S(=O)(=O)N3CCC(C(=O)NCc4ccc(F)cc4)CC3)cc2CC1C` (stereo unspecified), the activity change, negative = inhibition was -39.5%.

On to `COCCNC(=O)c1ccc(N2CCC3(CC2)OCCO3)c([N+](=O)[O-])c1`, for which the activity change, negative = inhibition is -4.44%.

In the case of `OCCN1CCN(c2ncnc3c2ncn3[C@H]2CN(Cc3ccco3)C[C@@H](CO)O2)CC1`, the activity change, negative = inhibition was -21.8%.

With `Cc1ccc(OCCC(=O)Nc2ccc(S(=O)(=O)Nc3nccs3)cc2)cc1`, the activity change, negative = inhibition is -11.9%.

With `CCOc1ccc(CNC(=O)CCc2c(C)nn(-c3ccc(N4CCCCC4)nn3)c2C)cc1`, the activity change, negative = inhibition was 17.5%.

On to `CCOc1ccccc1NC(=O)NC1CCCCCCC1`, for which the activity change, negative = inhibition is -14.2%.

As to `COc1cc(NS(=O)(=O)c2ccc3ccccc3c2)c2ncccc2c1`, the activity change, negative = inhibition is -79.8% (active).

Take `CNC(=O)/C(C#N)=C/c1c(F)cccc1Cl`: the activity change, negative = inhibition is -80.3% (active).

For the compound `COc1ccc(Cn2c(C(=O)O)c(CNCc3cccc(OC)c3)c3ccc(C)cc32)cc1`, the activity change, negative = inhibition is -106% (active).

With `COC(=O)c1ccc(NC(=O)c2cc3c(CO)cnc(C)c3oc2=Nc2cccc(C(N)=O)c2)cc1`, the activity change, negative = inhibition is -2.9%.

Take `CCOc1ccc(-c2cc3c(=O)n(CC(=O)NCc4ccc(OC)cc4)ccn3n2)cc1`: the activity change, negative = inhibition is 78.4%.

In the case of `CN(C(=O)CCNC(=O)Cn1ccc2ccccc2c1=O)c1ccc(Br)cc1`, the activity change, negative = inhibition was 9.17%.

As for `Cc1ccc(C)c(Oc2c(C(F)(F)F)oc3c(CN4CCN(C)CC4)c(O)ccc3c2=O)c1`, the activity change, negative = inhibition is -2.3%.

Regarding `O=C(CCNC(=O)c1ccccc1)NN=Cc1ccc(Br)o1`, the activity change, negative = inhibition was -13.4%.

For `CC(=O)Nc1ccc(NC(=O)CCCNC(=O)c2ccc(Cl)cc2)cc1`, the activity change, negative = inhibition was -21.3%.

For `COc1ccc(S(=O)(=O)N2CCc3ccccc32)cc1C(=O)Nc1cc(S(C)(=O)=O)ccc1Cl`, the activity change, negative = inhibition is -62.7% (active).

Take `COc1ccc(C(=O)NC2CC(C)(C)Cc3c2cnn3-c2ccccc2)c(OC)c1` (stereo unspecified): the activity change, negative = inhibition was -62.5% (active).

As to `COc1ccc(NC(=O)c2sc(=O)n(Cc3ccc(S(=O)(=O)N(C)C)cc3)c2C)cc1`, the activity change, negative = inhibition is -0.573%.

Regarding `CCOC(=O)c1c(NC(C)=O)c2c3c(sc2n1Cc1c(C)cc(C)cc1C)CCCC3`, the activity change, negative = inhibition is -73.8% (active).

For the compound `COc1ccc(CCNC(=O)c2cn(C)c3ccc(S(=O)(=O)N(C)C4CCCCC4)cc3c2=O)cc1OC`, the activity change, negative = inhibition was 7.75%.

With `CCOc1ccccc1NC(=O)Cn1c2ncccc2c(=O)n1-c1ccc(C)c(C)c1`, the activity change, negative = inhibition was -10.1%.

`CCN(CC)CCn1c(=S)[nH]c2ncccc2c1=O`: the activity change, negative = inhibition is -27.4%.

Consider `CN(c1ccccc1)S(=O)(=O)c1cc(C(=O)N2CCN(c3ncccn3)CC2)ccc1Cl`, for which the activity change, negative = inhibition was -61.7% (active).

On to `O=C(CSc1nc(=O)[nH]c2c1CCCC2)Nc1cc(C(F)(F)F)ccc1Cl`, for which the activity change, negative = inhibition is -20.6%.

With `COc1ccc(Cc2nc3ccc(C(=O)NCc4ccccc4Cl)cc3o2)cc1`, the activity change, negative = inhibition was -18%.

For the compound `Cc1cc(C(=O)NNC(=O)CCC2CCCCC2)c(C)o1`, the activity change, negative = inhibition was -17%.

In the case of `Cc1cc(NC(=O)c2ccc(-c3ccc(Cl)cc3)o2)cc(-c2nc3ncccc3o2)c1O`, the activity change, negative = inhibition was 5.53%.

As to `Cc1cc(C)cc(NC(c2nnc(-c3cccc(F)c3)o2)c2ccc(F)cc2Cl)c1` (stereo unspecified), the activity change, negative = inhibition is -0.542%.

Consider `C/C(Cc1ccccc1)=N\NC(=O)CNC(=O)c1ccccc1Cl`, for which the activity change, negative = inhibition was 22.5%.

Take `COc1ccc(N2CCN(C(=O)c3cccs3)CC2)cc1`: the activity change, negative = inhibition is 57.6%.

Take `CC(=O)c1ccc(NC(=O)C2CCN(S(=O)(=O)c3c(C)noc3/C=C/c3ccc(C)cc3)CC2)cc1`: the activity change, negative = inhibition was 8.22%.

As for `O=C(Nc1c(Br)cc2c(c1Br)Cc1cc([N+](=O)[O-])ccc1-2)C(Cl)Cl`, the activity change, negative = inhibition is -31.6%.

`CCOc1ccccc1N1CN(Cc2ccccc2)CNC1=S`: the activity change, negative = inhibition is -2.1%.

With `Cc1cc(C)cc(NC(=O)CSc2nc(=O)n(CCN3CCOCC3)c3c2CCC3)c1`, the activity change, negative = inhibition was 14.5%.

Turning to `O=C(/C=C\c1ccc2c(c1)OCO2)NC1(C(=O)Nc2ccc3c(c2)OCCO3)CCCCC1`, the activity change, negative = inhibition is -87.5% (active).

On to `COc1cc2[nH]c(=S)n(CCN3CCCCC3C)c(=O)c2cc1OC` (stereo unspecified), for which the activity change, negative = inhibition was -75.7% (active).

Regarding `CCOC(=O)c1c(C)[nH]c(C)c1S(=O)(=O)N(C)CC(=O)N1CCN(c2ccccc2)CC1`, the activity change, negative = inhibition is -3.36%.

Take `O=C(Cn1cnc2ccccc2c1=O)NNC(=O)c1ccccc1F`: the activity change, negative = inhibition is -0.88%.

Consider `COc1ccccc1NC(=O)CSC1=Nc2ccccc2C2=NC(CC(=O)NCc3cccs3)C(=O)N12` (stereo unspecified), for which the activity change, negative = inhibition is 11.4%.

Take `COc1ccc(C)cc1S(=O)(=O)N(CC(=O)Nc1cccc([N+](=O)[O-])c1)c1ccc(C)cc1`: the activity change, negative = inhibition is -7.9%.

On to `CN1C(=O)CC[C@@H](S(=O)(=O)c2ccccc2)[C@@H]1c1ccccc1`, for which the activity change, negative = inhibition is 9.42%.

Take `Cc1ccc2c(c1)-c1c(cnn1CC(=O)Nc1ccccc1C#N)CO2`: the activity change, negative = inhibition was -27.6%.

Take `Cc1ccc(C)c(N2CCN(Cc3nnc(-c4ccccc4)o3)CC2)c1`: the activity change, negative = inhibition was 27.7%.

As to `COc1ccccc1C(=O)NC(=S)NC12CC3CC(CC(C3)C1)C2`, the activity change, negative = inhibition is -36.1%.

For `COC(=O)C(C)N=Cc1ccccc1` (stereo unspecified), the activity change, negative = inhibition is -19.2%.

In the case of `C[C@H]1Cn2cnc(C(=O)N[C@H](C)c3ccccc3)c2C(=O)N1`, the activity change, negative = inhibition is -3.07%.

Regarding `CCc1ccc(C2CC(=O)c3c([nH]c(C(=O)OCc4ccc(C)cc4)c3C)C2)cc1` (stereo unspecified), the activity change, negative = inhibition was -27.1%.

For `CCc1ccc2oc(-c3ccc(NC(=O)c4cc5ccccc5o4)cc3)nc2c1`, the activity change, negative = inhibition was 37.7%.

In the case of `c1ccc(C(=NNc2nc3ccccc3s2)c2ccccn2)cc1`, the activity change, negative = inhibition was -99.2% (active).

With `Cc1ccc(Cn2c(CNC(=O)Cc3cccc(C)c3)nc3cccnc32)cc1`, the activity change, negative = inhibition was -7.33%.

Turning to `CN(C)Cc1c(C(=O)N/N=C/c2ccccc2OCc2ccc(F)cc2)nnn1-c1nonc1N`, the activity change, negative = inhibition is -6.09%.

`COc1ccccc1CNS(=O)(=O)CC12CCC(CC1=O)C2(C)C` (stereo unspecified): the activity change, negative = inhibition is 6.14%.

For the compound `COc1cccc(N2CCN(CC(=O)Nc3ccnn3C3CCCC3)CC2)c1`, the activity change, negative = inhibition is -60.5% (active).

Consider `Cc1cc(C)n(CCNCc2c(C(=O)N3C[C@@H](C)O[C@@H](C)C3)nc3ccc(Cl)cn23)n1`, for which the activity change, negative = inhibition was 18.2%.

As to `CC(=O)c1ccc(S(=O)(=O)N2CCN(C(=O)/C=C/c3ccc4ccccc4n3)CC2)cc1`, the activity change, negative = inhibition is -94.7% (active).

Regarding `COc1ccc(Cl)cc1NC(=O)CCn1c(=O)c2cccn2c2ccccc21`, the activity change, negative = inhibition is 4.3%.

For the compound `Cc1cccc(NC(=O)N2CCCCCC2)c1C`, the activity change, negative = inhibition is 57.9%.

As for `CCN1CCN(C(c2ccc(C)cc2)c2c(O)cc(C)n(Cc3ccco3)c2=O)CC1` (stereo unspecified), the activity change, negative = inhibition was 25%.

For `Cc1ccc(Cn2cc(CCC(=O)NCc3ccc(OC(C)C)cc3)c3ccccc32)cc1`, the activity change, negative = inhibition is 4.19%.

Take `CCN1CCN(C(=O)C2CCN(S(=O)(=O)c3cc(Cl)ccc3Cl)CC2)CC1`: the activity change, negative = inhibition was 10.9%.

Consider `Cc1ccc(Nc2c(-c3ccc(Cl)cc3)nc3sccn23)c(C)c1`, for which the activity change, negative = inhibition was -23.6%.

As for `O=[N+]([O-])c1cc([N+](=O)[O-])c2cccnc2c1O`, the activity change, negative = inhibition was -19.7%.

In the case of `COc1cccc(N2CC(NS(=O)(=O)c3ccc(Cl)cc3)CC2=O)c1` (stereo unspecified), the activity change, negative = inhibition is -10.8%.

With `COc1cccc(N=C2SC(C(=O)Nc3cccc(Cl)c3)CC(=O)N2C)c1` (stereo unspecified), the activity change, negative = inhibition was -4.69%.

In the case of `Cc1cc(C)cc(NC(=O)CCS(=O)(=O)c2cc3c4c(c2)CCN4C(=O)CC3)c1`, the activity change, negative = inhibition is -0.0143%.

In the case of `Cc1n[nH]c(C)c1S(=O)(=O)N1CCCC(C(=O)NCC2COc3ccccc3O2)C1` (stereo unspecified), the activity change, negative = inhibition is -37.1%.

On to `CCc1ccc(C(=O)CC2(O)C(=O)N(CCc3ccccc3)c3ccc(Br)cc32)cc1` (stereo unspecified), for which the activity change, negative = inhibition was -104% (active).

`O=C(CCSc1ccccc1)N1CCN(c2ccccc2F)CC1`: the activity change, negative = inhibition is 72.3%.

For `CCOC(=O)c1ccc(COC(=O)c2cc(=O)[nH]c3ccccc23)o1`, the activity change, negative = inhibition was -5.78%.
